Marburg entry inh = Marburg virus entry inhibition | Potency, µM (top dose mostly 37.8 µM), for inactives: at the top dose activity change, negative = inhibition, most hits filed as inhibitors | Marburg virus pseudotyped entry inhibition, cell reporter | hit rate 1.8% among 300,000; calls by dose curve; tested in HEK293 cells; further: potency means the concentration at half of the fitted maximal effect
HCMV antiviral = inhibitors of human cytomegalovirus | AID 1259415 | hit rate 4.5% among 410,000 | activity change, negative = inhibition, % at 57.5 µM | HFF cells, HCMV-luciferase reporter, 72 h; hits give low values; in the data active means activity change below about -60%; inconclusive means no clear call, values can overlap the other calls; inactive means above about -39%
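Two-dose cell screen: HFF monolayers treated with compounds and infected with luciferase-expressing HCMV at 1 PFU/cell, 72 h at 37C, then lysed for luciferase measurement.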
Vaccinia Venus = inhibitors of vaccinia virus (Venus reporter). Vaccinia virus Venus reporter expression, fluorescence. Potency, µM (doses to about 36.5 µM), inactives show at the highest dose activity change, negative = inhibition, usual class: inhibitors. hit rate 0.46% among 330,000. AID 720580; calls by dose curve; tested in A549 cells; further: potency means the concentration at half of the fitted maximal effect; nearly all actives have a fitted effect of over 30% in size
LASV entry inh = blocks Lassa virus binding to or entry into cells | Lassa virus pseudotype entry inhibition, cell reporter | AID 540256 | hit rate 1.2% among 300,000 | Potency, µM (doses to about 37.9 µM), without a hit: top-dose activity change, negative = inhibition, actives largely listed as inhibitors; calls by dose curve; tested in HEK293 cells; further: potency means the concentration at half of the fitted maximal effect; nearly all actives have a fitted effect of over 50% in size
VACV mCherry inh = vaccinia inhibition (mCherry reporter) | Vaccinia virus mCherry reporter infection, fluorescence | Potency, µM (series often up to 36.5 µM), inactives show at the top dose activity change, negative = inhibition, most hits filed as inhibitors | hit rate 0.63% among 310,000 | AID 720579; calls by dose curve; tested in A549 cells; further: potency means the concentration at half of the fitted maximal effect; nearly all actives have a fitted effect of over 35% in size
FMDV inh = foot and mouth disease virus antiviral activity; FMDV antiviral cell-based qHTS; Potency, µM (titrated, usually from 57.9 µM), for the others: at the highest dose activity change, negative = inhibition, usual class: inhibitors; hit rate 1.2% among 410,000; AID 1159524; calls by dose curve; tested in HEK293T cells; further: read-out not given here; potency means the concentration at half of the fitted maximal effect; nearly all actives have a fitted effect of over 45% in size
* hit, by the source's call; i = inactive; ? = inconclusive; . = not tested or not shown; [ ] = remark or other dose. Rows were chosen to be rich in hits. Some 6.5% of all compounds tested hit in one or more screens of this group. On the % scale 0 is the no-effect control and ±100 the full control effect.

SMILES	Marburg entry inh	HCMV antiviral	Vaccinia Venus	LASV entry inh	VACV mCherry inh	FMDV inh
COc1cccc(NC(=O)c2csc3c2CCCCC3)c1	?	81.1	-13.9%	.	-15.5%	22.2%
c1ccc(CN2CCN(c3ncnc4c3[nH]c3ccccc34)CC2)cc1	?	-105.6*	?	?	7.08µM*	10µM*
CCOc1ccc(NC(=O)N2CC3CCCN3c3ccccc32)cc1 (configuration not stated)	.	-10.8	-19.7%	-28.9%[46.1 µM]	-3.3%	-29.2%
CCNc1nc(N2CCCC2)nc(N2CCCC2)n1	?	-31.5	-22.9%	-6.6%[46.1 µM]	-21.9%	-21.4%
Cc1ccc(NC(=O)COC(=O)/C(=C/c2cccs2)c2cccs2)cc1S(=O)(=O)N(C)C	?	-39.8	-9.9%	11.2µM*	-21.8%	-16.6%
Cc1c(O)ccc2c1OC(C)(C)CC2	.	.	-11.0%	.	-21.2%	.
Cc1ccc(C)c2sc(N3CCN(C(=O)c4ccc([N+](=O)[O-])o4)CC3)nc12	12.6µM*	-7.2	?	?	?	?
Cc1ccc2[nH]cc(C(c3ccccc3)c3cccs3)c2c1 (configuration not stated)	?	-79.4*	-6.3%[7.34 µM]	-10.6%[46.1 µM]	-2.6%[7.34 µM]	?
CCN1CCN(c2ncc3c(n2)CCN(Cc2ccc(OC)c(OC)c2)C3)CC1	.	-3.6	-0.4%	-12.8%[46.1 µM]	-3.9%	-23.5%
CCOC(=O)C1=C(CNCc2ccc(C)cc2)NC(=O)NC1c1ccc(OC)cc1 (configuration not stated)	5.01µM*	15.2	?	?	.	-21.9%
Cc1nn(-c2ccccc2)c(C)c1/C=N/Nc1nc2ccccc2[nH]1	12.6µM*	?	-4.8%	?	?	?
Cc1cccnc1NC(=O)c1ccc([N+](=O)[O-])o1	5.5%	-76.0*	-10.4%	-22.2%	-25.8%	-1.8%
Cc1cc(/C=N/Nc2ncnc(N)c2[N+](=O)[O-])c(C)n1-c1ccccc1	?	-82.6*	-7.3%	1.12µM*	?	3.55µM*
O=C(NC1CCCCCC1)c1ccc(=O)n(Cc2ccccc2)n1	.	-65.6*	-19.3%	.	-13.4%	-17.9%
O=C(NCc1ccccc1Cl)c1ccc2c(c1)NC(=O)C(CS(=O)(=O)Cc1ccc(Cl)cc1)N2 (configuration not stated)	.	-9.4	22.4%	3.8%[46.1 µM]	-10.5%	-9.4%
Cc1ccccc1C(=O)N/N=C/c1ccc([N+](=O)[O-])s1	4.11µM*	-95.9*	?	-24.3%	-21.9%	.
CC(C)Oc1ccc(Nc2cc3c(cn2)cc(-c2cccnc2)n3C)cc1	.	-6.4	.	.	.	.
COc1ccccc1NS(=O)(=O)c1cc(NC(=O)c2cccs2)ccc1N1CCCCC1	5.8µM*	-37.2	-11.3%	?	-18.0%	75.4%
O=C(Cc1ccsc1)Nc1ccc(S(=O)(=O)C(F)F)cc1	-23.2%[46.1 µM]	25.4	?	?	10µM*	16.7%
COc1ccc(NC(=O)N2CCN(S(=O)(=O)c3ccc4c(ccn4C)c3)CC2)cc1OC	.	15.9	-12.7%	0.8%[46.1 µM]	i	-12.7%
CC(=O)N1CCN(Cc2nc3cc(NC(=O)c4cccc(Br)c4)ccc3n2C)CC1	?	-72.9*	-10.6%[7.34 µM]	-24.4%	i[7.34 µM]	?
CCCS(=O)(=O)c1ncc(Cl)c(C(=O)N2CCN(c3ccc(OC)cc3)CC2)n1	.	-103.0*	-8.6%[7.34 µM]	?	-16.5%[7.34 µM]	-12.2%
CC(C)c1nn2c(=O)cc(COC(=O)c3ccc(NC(=O)c4cccs4)cc3)nc2s1	.	-20.7	-19.5%	15.0%[46.1 µM]	-6.5%	14.6%
COc1ccc(Cn2c(=O)oc3ccc(C)cc32)cc1OC	?	-94.5*	.	?	.	?
CO[C@H]1[C@H](NC(=O)c2ccco2)c2ccccc2C12CCN(Cc1ccc3cccc(F)c3n1)CC2	.	.	-6.2%	.	-12.4%	-18.9%
SMILES	Marburg entry inh	HCMV antiviral	Vaccinia Venus	LASV entry inh	VACV mCherry inh	FMDV inh
C=CCc1ccc(OCc2ccc(C(=O)O)o2)c(OC)c1	?	179.5	-15.8%	?	i	14.1µM*
O=C1Nc2ccc(F)cc2C12OCCO2	1.1%[46.1 µM]	-26.4	5.2%	15.1%[46.1 µM]	-20.8%	-6.0%
CCC(C)NC(=O)C1CCC(=O)N(c2ccc3c(c2)OCO3)C1c1ccc(OC)cc1 (configuration not stated)	.	-62.1*	-13.2%	.	-21.7%	-15.7%
Cc1ccc2c(c1)nnn2C1CCN(S(=O)(=O)c2ccc(C(=O)O)cc2)CC1	15.9%[46.1 µM]	-67.0*	5.0%	-7.6%	7.8%	2.8%
COC(=O)C1=C(C)N(Cc2cccc(C(F)(F)F)c2)C(=NCc2cc(OC)c(OC)c(OC)c2)NC1CCc1ccccc1 (configuration not stated)	.	37.2	.	.	.	.
COc1cccc(/C=C/c2nc(C#N)c(NCCc3ccc(OC)c(OC)c3)o2)c1	-0.3%[46.1 µM]	-9.4	0.8%	9.7%[46.1 µM]	-13.2%	?
COCCNC(=O)C1(C)CCCN(C(=O)c2ccc(C)c(F)c2)C1 (configuration not stated)	.	-31.6	-1.6%	.	37.8%	-12.4%
Cc1nc2ccccc2n1CCc1nc2c3ccccc3nc(SCc3ccccc3F)n2n1	.	6.9	-9.1%	0.6%[46.1 µM]	-9.1%	0.0%
Cc1[nH]n(-c2ncc(-c3ccc(Cl)cc3)s2)c(=O)c1C(c1ccc(Cl)cc1)C(C#N)C#N (configuration not stated)	?	.	-10.9%	-4.6%	i	?
CCOC(=O)[C@]12C[C@]3(C)CCN(C(=O)N[C@@H]1c1ccccc1)[C@@H]32	33.8%[14.2 µM]	.	.	.	.	.
O=C(NCCc1cccs1)c1ccc(Cl)c(Cl)c1	?	-11.7	?	23.1%	?	0.0%
COC(=O)CSc1ncc2c(n1)-c1ccccc1N(Cc1cccc(F)c1)S2(=O)=O	.	6.0	12.2%	?	3.4%	11.9%
O=C1NCCN2CCC[C@H]12	19.2%	.	.	.	.	.
CCCCCCCCCCCCC[N+](C)(C)Cc1ccccc1	.	.	11.2µM*	.	11.2µM*	28.2µM*
CCNc1ncc2nc(CCc3ccccc3)c(=O)n(CCC#N)c2n1	.	.	.	.	.	-3.5%
COc1ccc(CN2CCCC(n3cc(C(=O)N4CCCCC4)nn3)C2)cc1OC (configuration not stated)	.	.	4.7%	.	-8.2%	13.2%
CN1CCN(S(=O)(=O)c2cnc(Cl)c(Br)c2)CC1	?	27.3	?	-2.4%	12.6µM*	-12.3%
CCNC(=O)CN(c1ccccc1)S(=O)(=O)c1ccc(Cl)cc1	10.0%	22.8	.	0.6%	.	20.8%
O=C(CCS(=O)(=O)Cc1ccccc1)Nc1nc2c(s1)CCCC2	?	-60.7*	?	?	-28.3%	.
